According to PubChem BioAssay AID1117300 (National Center for Advancing Translational Sciences (NCATS), 2015):
Active and inactive are the calls of the source. Calls come from the whole dose curve.

Conditions: Ebola virus entry assay, ratio channel readout

**Q.** For CO[C@H]1C[C@@H]2CC[C@@H](C)[C@@](O)(O2)C(=O)C(=O)N2CCCC[C@@H]2C(=O)O[C@H]([C@H](C)C[C@@H]2CC[C@H](OCCO)[C@H](OC)C2)CC(=O)[C@H](C)C=C(C)[C@@H](O)[C@@H](OC)C(=O)[C@H](C)C[C@H](C)C=CC=CC=C1C, which outcome is on record?
**A.** The outcome was “inactive”.

**Q.** Which outcome does the source give for Cc1nnc(C(C)C)n1C1C[C@H]2CC[C@@H](C1)N2CC[C@H](NC(=O)C1CCC(F)(F)CC1)c1ccccc1 (stereo not given in full) here?
**A.** Its outcome is “inactive”.

**Q.** For CN1CCN(CCCN2c3ccccc3Sc3ccc(C(F)(F)F)cc32)CC1, which AC50 is on record?
**A.** The AC50 was 7.69 µM (active).

**Q.** Which AC50 does the source give for CCCCc1oc2ccc(NS(C)(=O)=O)cc2c1C(=O)c1ccc(OCCCN(CCCC)CCCC)cc1 here?
**A.** The AC50 was 3.85 µM (active).

**Q.** Which outcome does the source give for COC(=O)Nc1nc2ccc(C(=O)c3ccccc3)cc2[nH]1 here?
**A.** Its outcome is “inactive”.

**Q.** With CCC1=C[C@@H]2CN(C1)Cc1c([nH]c3ccccc13)[C@@](C(=O)OC)(c1cc3c(cc1OC)N(C)[C@H]1[C@@](O)(C(=O)OC)[C@H](OC(C)=O)[C@]4(CC)C=CCN5CC[C@]31[C@@H]54)C2 as the compound, how does the AC50 read?
**A.** The AC50 was 0.0863 µM (active).

**Q.** With CCN(CC)CCNC(=O)c1c(C)[nH]c(/C=C2\C(=O)Nc3ccc(F)cc32)c1C as the compound, how does the AC50 read?
**A.** The AC50 was 2.17 µM (active).

**Q.** Which outcome does the source give for CC[C@H]1OC(=O)[C@H](C)[C@@H](O[C@H]2C[C@@](C)(OC)[C@@H](O)[C@H](C)O2)C(C)[C@@H](O[C@@H]2O[C@H](C)C[C@H](N(C)C)[C@@H]2O)[C@](C)(OC)C[C@@H](C)C(=O)[C@H](C)[C@@H](O)[C@]1(C)O (stereo not given in full) here?
**A.** The outcome was “inactive”.

**Q.** With CN(C)CCOc1ccc(/C(=C(/CCCl)c2ccccc2)c2ccccc2)cc1 as the compound, how does the AC50 read?
**A.** Its AC50 is 1.09 µM (active).

**Q.** With CC[C@]1(O)C[C@H]2CN(CCc3c([nH]c4ccccc34)[C@@](C(=O)OC)(c3cc4c(cc3OC)N(C=O)[C@H]3[C@@](O)(C(=O)OC)[C@H](OC(C)=O)[C@]5(CC)C=CCN6CC[C@]43[C@@H]65)C2)C1 as the compound, how does the AC50 read?
**A.** Its AC50 is 0.153 µM (active).

**Q.** With COC(=O)Nc1nc2ccc(C(=O)c3cccs3)cc2[nH]1 as the compound, how does the AC50 read?
**A.** The AC50 was 0.544 µM (active).

**Q.** With CC[C@H]1OC(=O)[C@H](C)[C@@H](O[C@H]2C[C@@](C)(OC)[C@@H](O)[C@H](C)O2)[C@H](C)[C@@H](O[C@@H]2O[C@H](C)C[C@H](N(C)C)[C@@H]2O)[C@](C)(O)C[C@@H](C)CN(C)[C@H](C)[C@@H](O)[C@]1(C)O as the compound, how does the AC50 read?
**A.** Its AC50 is 6.11 µM (active).

**Q.** For CCCNCC(O)COc1ccccc1C(=O)CCc1ccccc1 (stereo not given), which outcome is on record?
**A.** Its outcome is “inactive”.

**Q.** With COc1cccc2c1C(=O)c1c(O)c3c(c(O)c1C2=O)C[C@@](O)(C(C)=O)C[C@H]3O[C@H]1C[C@H](N)[C@H](O)[C@H](C)O1 as the compound, how does the AC50 read?
**A.** The AC50 was 2.73 µM (active).

**Q.** With CC[C@]1(O)C[C@@H]2CN(CCc3c([nH]c4ccccc34)[C@@](C(=O)OC)(c3cc4c(cc3OC)N(C)[C@H]3[C@@](O)(C(=O)OC)[C@H](OC(C)=O)[C@]5(CC)C=CCN6CC[C@]43[C@@H]65)C2)C1 as the compound, how does the AC50 read?
**A.** The AC50 was 0.122 µM (active).

**Q.** For COC1=CC(=O)C[C@@H](C)[C@]12Oc1c(Cl)c(OC)cc(OC)c1C2=O, which outcome is on record?
**A.** The outcome was “inactive”.

**Q.** For CO[C@H]1C[C@@H]2CC[C@@H](C)[C@@](O)(O2)C(=O)C(=O)N2CCCC[C@@H]2C(=O)O[C@H]([C@@H](C)C[C@@H]2CC[C@H](O)[C@H](OC)C2)CC(=O)[C@H](C)C=C(C)[C@@H](O)[C@@H](OC)C(=O)[C@H](C)C[C@H](C)C=CC=CC=C1C, which outcome is on record?
**A.** The outcome was “inactive”.

**Q.** Which outcome does the source give for C[C@@H]1O[C@@H](O[C@H]2CC[C@@]3(C)[C@H](CC[C@@H]4[C@H]3C[C@@H](O)[C@]3(C)[C@@H](C5=CC(=O)OC5)CC[C@]43O)C2)C[C@H](O)[C@@H]1O[C@H]1C[C@H](O)[C@H](O[C@H]2C[C@H](O)[C@@H](O)[C@@H](C)O2)[C@H](C)O1 (stereo in doubt) here?
**A.** Its outcome is “inactive”.

**Q.** For CCCSc1ccc2nc(NC(=O)OC)[nH]c2c1, which outcome is on record?
**A.** The outcome was “inactive”.

**Q.** For C[C@]12CC[C@@H]3c4ccc(O)cc4C[C@@H](CCCCCCCCCS(=O)CCCC(F)(F)C(F)(F)F)[C@H]3[C@@H]1CC[C@@H]2O (stereo not given in full), which outcome is on record?
**A.** The outcome was “inactive”.
